This is a sample that favours compounds with a hit; in the whole collection about 3.2% have one here.
AmpC inh no detg: AmpC beta-lactamase inhibition without detergent; P00811; AmpC nitrocefin hydrolysis, absorbance 480 nm, 0.0001% Triton; Potency, µM (series often up to 57.1 µM), inactives show at the highest dose activity change, negative = inhibition, actives largely listed as inhibitors; 330,000 compounds, 0.52% hits;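 also: plate controls were no compound for no effect and no enzyme for full effect; nearly all actives have a fitted effect of over 20% in size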
Target sequence (P00811 whole entry, looked up): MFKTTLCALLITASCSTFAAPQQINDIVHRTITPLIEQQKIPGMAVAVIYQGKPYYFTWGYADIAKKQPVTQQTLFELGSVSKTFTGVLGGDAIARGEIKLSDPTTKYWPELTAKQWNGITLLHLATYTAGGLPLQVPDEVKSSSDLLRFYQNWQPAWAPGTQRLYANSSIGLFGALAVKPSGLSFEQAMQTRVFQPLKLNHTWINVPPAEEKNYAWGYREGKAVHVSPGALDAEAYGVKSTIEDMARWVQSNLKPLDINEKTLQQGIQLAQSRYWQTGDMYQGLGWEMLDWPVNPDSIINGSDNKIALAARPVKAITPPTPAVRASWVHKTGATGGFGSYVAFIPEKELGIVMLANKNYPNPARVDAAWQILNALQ
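AmpC (5.3 nM in the dispensed reagent) in 20 mM phosphate pH 7.0 with 0.01% (detergent screen) or 0.0001% Triton X-100 was preincubated with compounds for 15 min at room temperature. Nitrocefin was then added from an 800 uM solution, and hydrolysis was followed at 480 nm.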
AMA1-RON2 inh: disrupts binding of P. falciparum AMA1 to RON2; AlphaScreen AMA1-biotinylated RON2 peptide binding; Potency, µM (top dose mostly 58.2 µM), inactives show at the top dose activity change, negative = inhibition, usual class: inhibitors; 360,000 compounds, 0.2% hits;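 also: 0% = vehicle wells and -100% = peptide control; nearly all actives have a fitted effect of over 45% in size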
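AMA1 (3D7) with his tag at 25 nM final met compounds first, then biotinylated RON2 peptide at 25 nM; detection used donor plus acceptor beads, 10 µg/mL apiece, read by AlphaScreen after 30 min at room temperature.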
AmpC inh detg: blocks E. coli AmpC beta-lactamase in detergent assay; AmpC hydrolysis of nitrocefin, absorbance 480 nm, 0.01% Triton; AID 485294; 370,000 compounds, 0.041% hits; Potency, µM (titrated, usually from 114 µM), inactives show at the highest dose activity change, negative = inhibition, usual class: inhibitors;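 also: 0% = no-compound wells and -100% = no-enzyme wells; nearly all actives have a fitted effect of over 25% in size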
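AmpC (5.3 nM in the dispensed reagent) in 20 mM phosphate pH 7.0 with 0.01% (detergent screen) or 0.0001% Triton X-100 was preincubated with compounds for 15 min at room temperature. Nitrocefin was then added from an 800 uM solution, and hydrolysis was followed at 480 nm.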
RE007 growth inh: less growth of the S. pombe RE007 Vpr strain | S. pombe RE007 Vpr strain, BacTiter-Glo ATP luminescence, 24 h | Potency, µM (highest dose often 92.2 µM), inactives show at the highest dose activity change, negative = less growth, hits mostly inhibitors | 360,000 compounds, 0.21% hits; active = well fitted falling curve with a large enough effect; inconclusive = small, poorly fitted or top-dose-only effect; inactive = no such curve, though single readings can be large or run the other way; also: nearly all actives have a fitted effect of over 50% in size
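Fission yeast RE007 carrying one integrated HIV-1 vpr copy, seeded at OD 0.01 in PMG+AL medium with 23 nL pinned compound. Grown 24 h at 30 degrees; viability read by BacTiter-Glo luminescence after 5 min.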
Sm TGR block: blocks Schistosoma mansoni thioredoxin glutathione reductase; AID 485364; purified TGR, DTNB reduction, TNB absorbance 405 nm; Potency, µM (series often up to 114 µM), inactives show top-dose activity change, negative = inhibition, most hits filed as inhibitors; 360,000 compounds, 3% hits; Q962Y6; also: nearly all actives have a fitted effect of over 60% in size
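First, TGR (20 nM dispensed) and NADPH were mixed with compound. Second, a 15 min room-temperature incubation followed. Third, further NADPH and then DTNB were added to start the reaction. Finally, TNB absorbance was monitored kinetically.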
* = called active by the depositor; ? = inconclusive; / = no result given. Unless noted, calls follow the shape of the dose curve; as a rule, active = well fitted curve in the direction sought with a large enough effect; inconclusive = small, poorly fitted or top-dose-only effect, or another doubt; inactive = no such curve, though single readings can be large; an effect the other way counts as inactive or inconclusive. Unless noted, % is scaled to controls: 0 for no effect and ±100 for the full control effect; potency is read from the fitted curve at half-maximal effect.

SMILES	AmpC inh no detg	AMA1-RON2 inh	AmpC inh detg	RE007 growth inh	Sm TGR block
CCc1ccc(C(=O)c2cn(CC(=O)Nc3cc(OC)ccc3OC)c3nc(C)ccc3c2=O)cc1	/	/	-7%	/	-1%
COc1ccc(-c2nc(S(=O)(=O)c3ccc(C)cc3)c(NCc3ccccc3)o2)cc1	/	/	8%	/	13µM*
Cc1cc(C)cc(NC(=O)CCc2c(C)nc3c(c2C)c(=O)n(C)c(=O)n3C)c1	/	/	15%	/	0%
O=C(CCl)NCc1c(Cl)cccc1-n1cccc1	-12%	-11%	4%	10%	32µM*
Cc1c(NC(=O)c2ccc(Cl)nc2)cccc1-c1nc2cccnc2s1	-5%	9%	4%	2%	3%
CCn1c(=O)cc(OCC(=O)Nc2cc(OC)c(OC)c(OC)c2)c2ccccc21	/	/	15%	/	?
CCn1c(=O)c([N+](=O)[O-])c(Cl)c2ccccc21	-22%	21%	1%	-12%	0.79µM*
